For 20 molecules, outcome and AC50 results are on record in PubChem BioAssay (EPA / NIEHS).

Test [1] concerns the target Cellular tumor antigen p53 (Homo sapiens) (UniProt P04637). The test can be described thus: TOX21_p53_BLA_p2_ratio: Tox21 HCT-116 p53 Agonism Beta-lactamase Assay, Ratio, Phase 2 (AID 2283592). An outline of the steps:
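In this cell-based reporter format, HCT116 cells were dosed with chemicals delivered from DMSO by 217-fold dilution and incubated 16 h at 37C. Emission at 460 and 530 nm after 2 h CCF4-AM loading provided the ratio, fitted upward versus DMSO.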

Test [2] can be described thus: TOX21_p53_BLA_p3_viability: Viability Assessment in the Tox21 HCT-116 p53 Agonism Beta-lactamase Assay, Phase 3 (AID 2283593).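 Also: cells exposed to compound for 16 h before reading.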 The essentials: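 HCT-116 cells (4000/well) rested 5 h at 37C, then got DMSO compounds by pin tool (217-fold dilution) for 16 h at 37C, 5% CO2. After the bla read, CellTiter-Glo was added and luminescence read at 30 min, room temperature.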

The nature of test [3]: Tanguay_ZF_120hpf_MORT_legacy: (Legacy) Oregon State University Tanguay Lab 120 Hour Post-fertilization zebrafish Assay for Mortality (AID 2283633).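 As to AC50: fitted as increase in binary mortality versus DMSO negative control.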 The essentials:
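Brightfield scoring of embryo death (binary) at 24 and 120 hpf; static exposure 6–120 hpf, 28C, sealed and foil-covered. Pronase-dechorionated 5D wild-type larvae, single embryo per well. DMSO 0.64% v/v; trimethyltin chloride 5uM positive control.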

The nature of test [4]: Tanguay_ZF_120hpf_YSE_legacy: (Legacy) Oregon State University Tanguay Lab 120 Hour Post-fertilization zebrafish Assay for Yolk Sac Edema (AID 2283634).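 As to AC50: actives raise the incidence of yolk sac edema above the DMSO baseline.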 The essentials:
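Binary brightfield scoring of yolk sac edema at 120 hpf; DMSO baseline, gain-of-signal fitting. Dechorionated 5D larvae, one per well, static exposure 6–120 hpf, 28C, 0.64% DMSO. Dead embryos not scored.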

The nature of test [5]: Tanguay_ZF_120hpf_AXIS_legacy: (Legacy) Oregon State University Tanguay Lab 120 Hour Post-fertilization zebrafish Assay for Body Axis Malformation (AID 2283635).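 As to AC50: potency for an increased fraction of larvae scored with body axis malformation.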 An outline of the steps:
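Embryos: 5D wild-type, pronase-dechorionated 4 hpf; static exposure 6–120 hpf, 28C, sealed, dark, 1 embryo/well, 0.64% DMSO. 120 hpf axis malformation scored present/absent; dead embryos excluded. Analysed as gain of signal vs DMSO.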

Test [6] can be described thus: TOX21_p53_BLA_p4_viability: Viability Assessment in the Tox21 HCT-116 p53 Agonism Beta-lactamase Assay, Phase 4 (AID 2283597).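 Also: hits lower the luminescence signal meaning cytotoxicity.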 An outline of the steps:
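We seeded HCT116 p53 reporter cells at 4000/well and waited 5 h. We then added compounds in DMSO at a 217-fold dilution and incubated for 16 h. Viability was read as CellTiter-Glo luminescence after 30 min at RT.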

Test [7] concerns the target Cellular tumor antigen p53 (Homo sapiens) (UniProt P04637). The test can be described thus: TOX21_p53_BLA_p5_ratio: Tox21 HCT-116 p53 Agonism Beta-lactamase Assay, Ratio, Phase 5 (AID 2283599). An outline of the steps: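 HCT-116 cells carrying a p53-inducible beta-lactamase reporter were seeded at 4000 cells/well and dosed after 5 h with compound in DMSO (217-fold dilution). After 16 h at 37C, CCF4-AM substrate was added for 2 h, and the 460/530 nm emission ratio was scored as gain-of-signal versus DMSO.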

Test [8] is described as follows: TOX21_p53_BLA_p5_viability: Viability Assessment in the Tox21 HCT-116 p53 Agonism Beta-lactamase Assay, Phase 5 (AID 2283600). An outline of the steps:
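Compounds, pinned from DMSO at 217-fold dilution, were left on the cells for 16 h. The viability endpoint was ATP content measured by CellTiter-Glo luminescence, where falling signal reflects cytotoxicity.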

The target in test [9] is Cellular tumor antigen p53 (Homo sapiens) (UniProt P04637). The test can be described thus: TOX21_p53_BLA_p4_ratio: Tox21 HCT-116 p53 Agonism Beta-lactamase Assay, Ratio, Phase 4 (AID 2283601). The essentials: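 HCT116 cells carrying an inducible beta-lactamase reporter were plated at 4000 cells/well, rested 5 h, then exposed to compounds in DMSO (217-fold dilution) for 16 h at 37C. CCF4-AM substrate was loaded 2 h at room temperature; 460/530 nm emission ratio scored gain-of-signal versus DMSO.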

Test [10] has the same target. Kind of test: TOX21_p53_BLA_p3_ratio: Tox21 HCT-116 p53 Agonism Beta-lactamase Assay, Ratio, Phase 3 (AID 2283596). An outline of the steps: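 HCT116 p53-bla cells (4000/well) given compound in DMSO (217-fold dilution) after 5 h, incubated 16 h at 37C. CCF4-AM substrate 2 h at room temperature; 460/530 nm emission ratio, gain fitted against DMSO.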

Values joined by “and” are separate entries in the source; they are usually repeats but may differ in a detail not shown here. Equal entries are not always repeated. Results filed as inconclusive are left out. Active and inactive are the calls of the source. The calls were made as follows: active = hit-call score of the fitted dose curve at least 0.9, where 1 is the maximum; inconclusive = response in the unintended direction; inactive = score below 0.9.

Chain of Cellular tumor antigen p53 (Homo sapiens) (P04637 whole entry, looked up): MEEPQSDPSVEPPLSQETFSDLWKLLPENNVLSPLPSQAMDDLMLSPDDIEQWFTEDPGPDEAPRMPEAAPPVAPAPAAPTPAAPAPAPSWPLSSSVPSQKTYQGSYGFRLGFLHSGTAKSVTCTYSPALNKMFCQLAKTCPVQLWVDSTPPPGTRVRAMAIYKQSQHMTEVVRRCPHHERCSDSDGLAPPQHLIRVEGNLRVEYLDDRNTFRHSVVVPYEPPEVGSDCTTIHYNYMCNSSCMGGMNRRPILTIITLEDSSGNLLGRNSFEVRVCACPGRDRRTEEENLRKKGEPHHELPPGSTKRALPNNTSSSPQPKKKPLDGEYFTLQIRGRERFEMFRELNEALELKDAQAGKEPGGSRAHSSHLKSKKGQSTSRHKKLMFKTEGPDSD

For the molecule `[As]#[In]`, the result in test [1], in test [2], in test [3], in test [4] and in test [5] was inactive.

Regarding `CCC(C)c1ccc(O)cc1` (stereo not drawn), the outcome in test [1], in [2], in [6], in test [7], in [8] and in test [3] was inactive. For the same molecule, the outcome in [5] was inactive.

On to `C=CCc1ccc2c(c1)OCO2`, for which the result in [1], in [2], in test [6], in test [7], in [8] and in test [3] was inactive. Further, the call in test [5] was inactive.

On to `CS(=O)(=O)NC(=O)c1cc(Oc2ccc(C(F)(F)F)cc2Cl)ccc1[N+](=O)[O-]`, for which the result in test [1], in test [2], in [8], in test [3] and in [5] was inactive.

Consider `N#CC(Br)(Br)C(N)=O`, for which the result in test [1], in [2], in [8], in test [9], in test [3] and in test [4] was inactive. Besides, the call in [5] was inactive. Besides, in test [6], the half-maximal activity concentration (AC50) was 70.2 µM (active).

For the molecule `CCC12COCN1COC2`, the result in test [1], in test [2], in test [6], in test [7], in test [8] and in test [9] was inactive. Further, the outcome in test [3], in [4] and in test [5] was inactive.

For `Cc1ccc(N=C=O)cc1N=C=O`, the outcome in test [1], in [2], in [6], in test [7], in test [8] and in test [3] was inactive. Also, in [5], the call was inactive.

`COC(=O)Nc1nc2ccccc2[nH]1`: the AC50 in test [1] was 10.1 µM (active) and 7.91 µM (active); in test [7], 15 µM (active) and 15.4 µM (active); in [9], 9.43 µM (active) and 7.88 µM (active). Also, the result in test [2], in test [6] and in [5] was inactive.

On to `CN(C)[C@@H]1C(=O)C(C(N)=O)=C(O)[C@@]2(O)C(=O)C3=C(O)c4c(O)cccc4[C@@](C)(O)[C@H]3C[C@@H]12`, for which the outcome in [1], in test [2], in test [6], in [7], in [8] and in [3] was inactive. Further, in test [5], the molecule was classed as inactive.

Regarding `COc1cc(C=O)cc2c1[C@H](COC(N)=O)[C@]1(OC(C)=O)ON2C[C@H]2[C@@H]1N2C(C)=O`, the figures for the AC50 in test [1], in [7] and in [5] were 249 nM (active), 546 nM (active) and 51.3 µM (active), respectively. The outcome in test [2], in test [6] and in test [3] was inactive.

For the molecule `Oc1ccc2ccc3cccc4ccc1c2c34`, the outcome in test [1], in [2], in test [6], in test [7], in test [8] and in [9] was inactive. The values for the AC50 in test [3], in test [4] and in test [5] were 35.6 µM (active), 13.7 µM (active) and 13.1 µM (active), respectively.

Consider `Nc1ccc(Oc2ccc(N)cc2)cc1`, for which the result in test [1], in [2], in test [7], in test [8], in test [3] and in test [5] was inactive.

Regarding `CC(C)(C)OOC(C)(C)CCC(C)(C)OOC(C)(C)C`, the result in test [1], in [2], in [7], in [8], in [9] and in test [3] was inactive.

With `CC(C)(C)OOC(=O)c1ccccc1`, the result in [1], in test [2], in [6], in test [7], in test [8] and in test [9] was inactive. In addition, the molecule was called inactive in [3] and in test [5].

For the molecule `Cc1ccc([N+](=O)[O-])cc1`, the result in [1], in test [10], in test [6], in test [7], in [8] and in test [3] was inactive.

Consider `CCCCCCCCCCCCCN1CC(C)OC(C)C1` (stereo not drawn), for which the outcome in [1], in test [2], in [9], in test [3], in test [4] and in test [5] was inactive.

In the case of `Oc1ccccc1Cl`, the result in [1], in test [2], in [7], in test [8], in test [9] and in [3] was inactive.

For the molecule `O=C1CCCO1`, the outcome in test [1], in test [2], in test [6], in test [7], in test [8] and in test [3] was inactive. Also, the molecule was classed as inactive in test [4] and in [5].

Regarding `CCCCOC(=O)c1ccccc1C(=O)OCc1ccccc1`, the result in [1], in test [2], in test [6], in test [7], in test [8] and in test [3] was inactive. Also, the molecule was called inactive in [4] and in [5].

Regarding `CN(C)C(=O)Nc1ccc(Cl)cc1`, the outcome in test [1], in test [2], in [6], in test [7], in test [8] and in test [9] was inactive. The outcome in test [3] and in [5] was inactive.
